The results in this text go back to PubChem BioAssay (NCI).

Common to all, as to experiment: NCI-60 one-dose screen, 48 h (100 = growth as untreated, 0 = no growth, -100 = all killed)
In one experiment the test system is SR leukemia. To be noted: 10 µM unless noted.
A further experiment concerns RPMI-8226 leukemia. To be noted: 10 µM unless noted.
Another experiment deals with OVCAR-8 ovarian. To be noted: 10 µM unless noted.
A further experiment relates to OVCAR-5 ovarian. To be noted: 10 µM unless noted.
Another experiment deals with OVCAR-4 ovarian. To be noted: 10 µM unless noted.
The subject of the next experiment is SK-OV-3 ovarian. To be noted: 10 µM unless noted.
The next experiment deals with IGROV1 ovarian. To be noted: 10 µM unless noted.
Another experiment deals with OVCAR-3 ovarian. To be noted: 10 µM unless noted.
Another experiment concerns HS 578T breast. To be noted: 10 µM.
In a further experiment the test system is NCI/ADR-RES ovarian. To be noted: 10 µM unless noted.
Another experiment relates to T-47D breast. To be noted: 10 µM unless noted.
In another experiment the test system is BT-549 breast. To be noted: 10 µM unless noted.
A further experiment concerns MDA-MB-435 melanoma. To be noted: 10 µM unless noted.
A further experiment deals with SW-620 colon. To be noted: 10 µM unless noted.
The next experiment has as its system MCF7 breast. To be noted: 10 µM unless noted.
For a further experiment, the system named is HCT-116 colon. To be noted: 10 µM unless noted.
The test system of the next experiment is HCC-2998 colon. To be noted: 10 µM.
A further experiment deals with KM12 colon. To be noted: 10 µM unless noted.

About 83,000 compounds went through this panel and 20% of them were active in at least one assay; those are over-represented in the sample as a whole.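 The endpoint reported here, percent growth, reads 100 for growth as untreated, 0 for no net growth and -100 for all cells dead.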 A number with no mark means an inactive call. Activity calls are given as the source filed them. How the source made its calls: active means growth percent below 10; inactive means the rest.

Regarding `Cc1cc(N(CCNc2ccnc3cc(Cl)ccc23)Cc2ccc3c(c2)OCO3)nc(N2CCN(C)CC2)n1`, the growth in the experiment with SR leukemia was -33.4% (active); with RPMI-8226 leukemia it was -42.3% (active); in the experiment with OVCAR-8 ovarian, 20.3%; with OVCAR-5 ovarian, 97.2%; with OVCAR-4 ovarian it was 36%; in the experiment on SK-OV-3 ovarian, 67.4%. The growth in the experiment with IGROV1 ovarian was 51.7%; in the experiment on OVCAR-3 ovarian, 26.5%; in the experiment with HS 578T breast, 34.4%; with NCI/ADR-RES ovarian, 40.9%; with T-47D breast, -36.9% (active); in the experiment on BT-549 breast, 21.6%. Moreover, the growth in the experiment with MDA-MB-435 melanoma was -62.6% (active); in the experiment on SW-620 colon it was 2.88% (active); in the experiment on MCF7 breast it was 15.3%; with HCT-116 colon, 9.43% (active); in the experiment on HCC-2998 colon it was -30.8% (active); in the experiment with KM12 colon, 62.6%.

As for `CC(=O)O[C@]1(C)C[C@H](O)[C@]2(O)C=CO[C@H](O[C@@H]3O[C@H](CO)[C@@H](O)[C@H](O)[C@H]3O)[C@@H]21`, the growth with SR leukemia was 92.3%; with RPMI-8226 leukemia it was 104%; in the experiment with OVCAR-8 ovarian, 110%; with OVCAR-5 ovarian, 103%; in the experiment with OVCAR-4 ovarian, 99.8%; with SK-OV-3 ovarian, 102%. Further, the growth in the experiment on IGROV1 ovarian was 100%; with OVCAR-3 ovarian, 108%; in the experiment with HS 578T breast, 112%; in the experiment on NCI/ADR-RES ovarian it was 107%; in the experiment on T-47D breast it was 92%; in the experiment on BT-549 breast, 94.6%. For the same molecule, the growth with MDA-MB-435 melanoma was 102%; in the experiment with SW-620 colon, 113%; in the experiment with MCF7 breast it was 94.4%; in the experiment on HCT-116 colon, 98.1%; in the experiment on HCC-2998 colon it was 116%; with KM12 colon, 95.1%.

With `CC(=O)C1=C(C)NC(SCc2nnc(-c3ccc(C)cc3)o2)=NC1c1ccc(F)cc1` (centres undefined), the growth in the experiment with SR leukemia was 80.9%; in the experiment on RPMI-8226 leukemia, 83.7%; in the experiment with OVCAR-8 ovarian it was 97%; in the experiment with OVCAR-5 ovarian, 89.6%; in the experiment on OVCAR-4 ovarian it was 108%; with SK-OV-3 ovarian it was 108%. Also, the growth with IGROV1 ovarian was 89%; in the experiment with OVCAR-3 ovarian, 105%; with HS 578T breast, 112%; in the experiment with NCI/ADR-RES ovarian it was 98.2%; in the experiment on T-47D breast it was 74.4%; with BT-549 breast it was 86.1%. For the same molecule, the growth in the experiment with MDA-MB-435 melanoma is 107%; with SW-620 colon it was 110%; in the experiment on MCF7 breast it was 95.4%; with HCT-116 colon, 93.6%; in the experiment on HCC-2998 colon it was 104%; in the experiment on KM12 colon, 100%.

For the molecule `COc1cc(-c2nc(C(=O)Nc3ccc(C)cc3)nn2-c2ccc(F)c(F)c2)cc(OC)c1OC`, the growth is 91.8% with SR leukemia; 103% in the experiment on RPMI-8226 leukemia; 103% in the experiment on OVCAR-8 ovarian; 117% with OVCAR-5 ovarian; 103% with OVCAR-4 ovarian; 89.1% in the experiment on SK-OV-3 ovarian. The growth is 86.9% in the experiment with IGROV1 ovarian; 107% in the experiment with OVCAR-3 ovarian; 121% in the experiment with HS 578T breast; 93.6% in the experiment on NCI/ADR-RES ovarian; 77.1% with T-47D breast; 100% with BT-549 breast. The growth with MDA-MB-435 melanoma is 93.3%; in the experiment with SW-620 colon, 110%; with MCF7 breast, 95.1%; with HCT-116 colon, 95.7%; in the experiment on HCC-2998 colon it was 86.6%; in the experiment with KM12 colon, 102%.

As for `CCCCCCCC(=O)SCC/C=C/[C@@H]1CC(=O)NCc2cc(ccn2)C2=N[C@@](C)(CS2)C(=O)N[C@@H](C(C)C)C(=O)O1`, the growth was 14.3% with SR leukemia; 13.6% with RPMI-8226 leukemia; 6.26% (active) with OVCAR-8 ovarian; 2.85% (active) in the experiment with OVCAR-5 ovarian; 10.9% in the experiment on OVCAR-4 ovarian; -22.6% (active) in the experiment on SK-OV-3 ovarian. In addition, the growth is -8.98% (active) in the experiment with IGROV1 ovarian; -22.9% (active) with OVCAR-3 ovarian; -8.43% (active) with HS 578T breast; 4.18% (active) with NCI/ADR-RES ovarian; -6.31% (active) in the experiment with T-47D breast; 36.4% with BT-549 breast. Moreover, the growth was -22.1% (active) in the experiment with MDA-MB-435 melanoma; -1.73% (active) in the experiment with SW-620 colon; 14.1% with MCF7 breast; -17.2% (active) with HCT-116 colon; -67.8% (active) with HCC-2998 colon; -3.5% (active) in the experiment on KM12 colon.

With `CCN(CC)CCOc1ccc(/C(=C(\C)c2ccc(Cl)cc2)c2ccc(Cl)cc2)cc1`, the growth in the experiment on SR leukemia is 0.594% (active); with RPMI-8226 leukemia it was 14.5%; in the experiment on OVCAR-8 ovarian, 82.7%; in the experiment with OVCAR-5 ovarian, 80.2%; in the experiment on OVCAR-4 ovarian, 78.8%; in the experiment with SK-OV-3 ovarian, 103%. Besides, the growth in the experiment on IGROV1 ovarian was 80%; in the experiment on OVCAR-3 ovarian, 83%; in the experiment on HS 578T breast it was 77.5%; with NCI/ADR-RES ovarian, 81.5%; in the experiment on T-47D breast, 55.2%; with BT-549 breast, 85.2%. Also, the growth in the experiment with MDA-MB-435 melanoma was 87.1%; with SW-620 colon, 30.8%; in the experiment with MCF7 breast it was 34.8%; in the experiment on HCT-116 colon, 47%; in the experiment on HCC-2998 colon, 93.6%; in the experiment on KM12 colon, 40.3%.

On to `COC(=O)CC[C@@H](C)[C@H]1CC[C@H]2C3CC[C@@H]4C[C@@H]5CC[C@]4(C)[C@@]3(O5)[C@H](Br)[C@@H](Br)[C@]12C` (some centres undefined), for which the growth in the experiment on SR leukemia was 82.6%; in the experiment with RPMI-8226 leukemia, 88.5%; in the experiment with OVCAR-8 ovarian it was 97.8%; in the experiment with OVCAR-5 ovarian, 102%; in the experiment with OVCAR-4 ovarian, 85.5%; with SK-OV-3 ovarian, 80.2%. Further, the growth in the experiment with IGROV1 ovarian was 103%; with OVCAR-3 ovarian it was 101%; in the experiment on HS 578T breast, 112%; in the experiment with NCI/ADR-RES ovarian, 103%; with T-47D breast it was 73.7%; in the experiment with BT-549 breast, 102%. Also, the growth is 93.8% in the experiment on MDA-MB-435 melanoma; 102% in the experiment on SW-620 colon; 87.7% in the experiment with MCF7 breast; 74.2% in the experiment on HCT-116 colon; 94.8% in the experiment on HCC-2998 colon; 99.8% in the experiment on KM12 colon.

`CCOC(=O)C1=C(C)NC(=O)NC1c1cc(=O)oc2ccc(C)cc12` (centres undefined): the growth in the experiment on SR leukemia was 97.1%; in the experiment on RPMI-8226 leukemia, 97.5%; in the experiment with OVCAR-8 ovarian, 102%; with OVCAR-5 ovarian it was 107%; in the experiment on OVCAR-4 ovarian, 106%; with SK-OV-3 ovarian, 104%. Moreover, the growth in the experiment on IGROV1 ovarian was 103%; with OVCAR-3 ovarian it was 110%; in the experiment with HS 578T breast, 109%; in the experiment on NCI/ADR-RES ovarian it was 102%; in the experiment with T-47D breast, 94.5%; with BT-549 breast, 111%. For the same molecule, the growth in the experiment on MDA-MB-435 melanoma is 117%; in the experiment on SW-620 colon it was 108%; in the experiment with MCF7 breast, 91.3%; in the experiment on HCT-116 colon it was 100%; in the experiment on HCC-2998 colon, 96.2%; in the experiment with KM12 colon, 101%.
